Molecular target: USP14 (UniProt P54578)
Assay: log2 ratio of Biotin-Ahx-Ub-VS probe labelling (fragment/DMSO); higher = less target engagement (more negative = stronger competition), active = hit call of the paper (q ≤ 0.05, log2 ratio ≤ -1)
Details: compound concentration: 200 uM; treatment time: 3 h
Procedure: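 Competitive ABPP in HEK293T cell lysate. Lysates were treated with each chloroacetamide fragment at 200 µM for 3 h, then with Biotin-Ahx-Ub-VS (0.5 µM, 1 h), NeutrAvidin-enriched and analysed by diaPASEF LC-MS/MS. Protein LFQ was median-normalised; average log2 ratio is fragment/DMSO from an unpaired t-test (n=3 treated, n=44 DMSO). Hits: q ≤ 0.05, log2 ratio ≤ -1, unique peptides ≥ 2.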

Chain of USP14 (P54578 whole entry, the tested form may be a part): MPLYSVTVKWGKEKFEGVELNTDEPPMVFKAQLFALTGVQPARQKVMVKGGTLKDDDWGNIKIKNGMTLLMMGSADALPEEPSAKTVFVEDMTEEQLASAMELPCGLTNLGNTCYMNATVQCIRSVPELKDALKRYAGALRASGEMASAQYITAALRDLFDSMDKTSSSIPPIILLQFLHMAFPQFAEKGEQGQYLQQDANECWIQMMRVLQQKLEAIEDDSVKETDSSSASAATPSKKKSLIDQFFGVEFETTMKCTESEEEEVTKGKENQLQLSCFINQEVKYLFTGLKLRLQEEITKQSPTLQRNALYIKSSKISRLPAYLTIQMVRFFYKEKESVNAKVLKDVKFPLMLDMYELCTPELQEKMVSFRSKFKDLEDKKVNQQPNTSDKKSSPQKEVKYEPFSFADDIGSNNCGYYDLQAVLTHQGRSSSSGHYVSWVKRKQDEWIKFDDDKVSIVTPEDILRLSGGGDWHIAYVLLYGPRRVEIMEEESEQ

**Q.** Which “log2 ratio of Biotin-Ahx-Ub-VS probe labelling” value (from here on “log2 ratio”) does the source give for `CC(NC(=O)CCl)c1cnn(C2CC2)c1` (configuration not stated) here?
**A.** -0.778 (inactive)

**Q.** `Cc1cc(Cl)ccc1NC(=O)CCl` was tested. Which “log2 ratio” value did it give?
**A.** -0.0914 (inactive)

**Q.** How did the “log2 ratio” value turn out when `Cc1ccc(CN(CCO)C(=O)CCl)cc1` was run?
**A.** -0.249 (inactive)

**Q.** For `CC(NC(=O)CCl)c1noc(Cc2ccccc2)n1` (configuration not stated), which “log2 ratio” value is on record?
**A.** -0.411 (inactive)

**Q.** With `O=C(CCl)N1CCC(OCc2ccccc2F)CC1` as the molecule, how does the “log2 ratio” value read?
**A.** 0.0975 (inactive)

**Q.** `Cc1ccc(CC(NC(=O)CCl)c2ccccn2)cc1.Cl` (configuration not stated) was tested. Which “log2 ratio” value did it give?
**A.** -0.0182 (inactive)

**Q.** How did the “log2 ratio” value turn out when `CCC(NC(=O)CCl)c1ccc(Cl)cc1` (configuration not stated) was run?
**A.** -0.332 (inactive)
